Rows were chosen to be rich in hits. Some 21% of all compounds tested hit in one or more screens of this group.
IL1B secr inh = inhibitors of inflammasome signaling (IL-1 beta secretion) | activity change, % at 57.5 µM | 360,000 tested, 4.7% active | THP-1 LPS/ATP IL-1B secretion, AlphaLISA, 16 h; stronger effect = lower value | AID 743279; in the data active = activity change below about -50%; inconclusive = mostly about -30% to -49%; also: % is scaled to controls: 0 for no effect and ±100 for the full control effect
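THP-1 cells pretreated 1 hr with compounds (up to 57.5 uM final), then stimulated with LPS (250 ng/mL final) plus ATP (1.25 mM final); secreted IL-1B measured by AlphaLISA after 16 hr, decreased signal indicating inhibition.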
DT40 TDP1 no CPT = qHTS for Inhibitors of human tyrosyl-DNA phosphodiesterase 1 (TDP1): qHTS in cells in absence of CPT | DT40 Tdp1-/- hTDP1 cells, no CPT, ATP luminescence, 48 h | Potency, µM (highest dose often 46.2 µM), for inactives: top-dose activity change, negative = growth inhibition, actives largely listed as inhibitors | 420,000 tested, 15% active; also: potency is read from the fitted curve at half-maximal effect; % is scaled to controls: 0 for no effect and ±100 for the full control effect; nearly all actives have a fitted effect of over 55% in size
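Compound effects on proliferation are scored in DT40 Tdp1-/-;hTDP1 cells in the absence of CPT. ATP levels (CellTiter-Glo luminescence) are recorded after a ≥48 hr, 37 °C incubation.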
ClpP mod = qHTS Assay for Activators of ClpP; ATP-dependent Clp protease proteolytic subunit (Bacillus subtilis (strain 168)), P80244; purified B. subtilis ClpP, FRET peptide cleavage, 20 min; Potency, µM (doses to about 57.5 µM), for inactives: top-dose activity change, negative = active; 340,000 tested, 1.9% active; AID 651965, 2013; active = well fitted falling curve with a large enough effect; inconclusive = small, poorly fitted or top-dose-only effect; inactive = no such curve, though single readings can be large or run the other way; also: potency is read from the fitted curve at half-maximal effect; the source files actives as falling curves though it sought activators and does not explain the sign; nearly all actives have a fitted effect of over 65% in size
Target sequence (P80244 whole entry, looked up): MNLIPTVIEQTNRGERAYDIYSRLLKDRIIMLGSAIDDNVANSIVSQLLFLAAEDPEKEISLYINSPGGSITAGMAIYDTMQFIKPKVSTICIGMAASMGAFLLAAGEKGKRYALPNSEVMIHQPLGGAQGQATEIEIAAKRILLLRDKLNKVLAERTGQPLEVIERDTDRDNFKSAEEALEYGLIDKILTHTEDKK
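ClpP 10 microg/mL final, pH 8 Tris/KCl buffer with BSA, glycerol, Tween-20; compound pinned in; FRET-FV substrate; RT 20 min; Ex320/Em430; ΔFRET vs ADEP 5.8 microM, DMSO, no enzyme.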
DT40 TDP1 CPT = DT40-hTDP1 cell growth loss with CPT; chicken DT40 Tdp1-/-;hTDP1 cells + 20 nM CPT, ATP luminescence, 48 h; Potency, µM (highest dose often 46.2 µM), for the others: top-dose activity change, negative = growth inhibition, most hits filed as inhibitors; 420,000 tested, 12% active; also: potency is read from the fitted curve at half-maximal effect; % is scaled to controls: 0 for no effect and ±100 for the full control effect; nearly all actives have a fitted effect of over 55% in size
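Cell growth measured by CellTiter-Glo luminescence after a minimum 48 h, 37 C compound exposure with 20 nM CPT in Tdp1-knockout DT40 cells stably expressing hTDP1, seeded 400/well; qHTS titration format.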
DRD3 antagonist = antagonists of human D3 dopamine receptor | max response, negative = inhibition, % | P35462 | 360,000 tested, 2.5% active | D3R cells, DiscoveRx beta-arrestin luminescence, antagonist mode; stronger effect = lower value; in the data active = max response below about -50%; inconclusive = no clear call, values can overlap the other calls; also: % is scaled to controls: 0 for no effect and ±100 for the full control effect
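Cells expressing the human receptor were seeded at 1500 cells/well, incubated overnight at 37 degrees C in 5% CO2, then exposed to library compounds with dopamine controls for 90 minutes at 37 degrees C before luminescent detection.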
D3 ag = D3 dopamine receptor (human) agonism | AID 652048 | max activation, % | P35462 | 410,000 tested, 0.58% active | D3R DiscoveRx beta-arrestin cells, luminescence, 90 min; in the data active = max activation above about 30%; also: 0% is about no effect
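Agonist-mode cell screen: cells plated at 1500/well and incubated overnight at 37 °C, then exposed to library compounds for 90 min at 37 °C. Detection reagent was added for 30–60 min at room temperature, and luminescence was read.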
Active calls of the source: *; u = inconclusive; x = not tested or not shown. Unless noted, calls follow the shape of the dose curve; as a rule, active = well fitted inhibition curve with a large enough effect; inconclusive = small, poorly fitted or top-dose-only effect; inactive = flat fitted curve, though single readings scatter.

SMILES | IL1B secr inh | DT40 TDP1 no CPT | ClpP mod | DT40 TDP1 CPT | DRD3 antagonist | D3 ag
C(=N\Nc1nc2ccccc2[nH]1)/c1ccccn1 | 109.7 | 20.6µM* | 1.3% | u | -28.1 | -3.8
CCOC(=O)c1nn(-c2ccccc2C)c2nc(-c3ccc(C)cc3)c(C#N)c(=O)n12 | -9.9 | u | 35.5µM* | u | 0.0 | -11.1
CCN(CC)c1ccc(S(=O)(=O)N2CCOCC2)cc1NC(=O)COC(=O)c1ccco1 | -6.1 | -24.2% | x | 3.0% | -8.9 | 4.0
COc1ccc(CNC(=O)C(=O)Nc2ccccc2OC)cc1 | x | 0.1% | 0.8% | 9.6% | x | -5.8
CCC(=O)Nc1nnc(-c2ccc(OC)cc2)o1 | 1.7 | -17.4% | -2.9% | -14.6% | 0.0 | -4.7
Cc1cc(OCCCCN2C(=O)NC(C)(C)C2=O)ccc1[N+](=O)[O-] | -10.4 | 11.6µM* | x | u | 14.7 | 8.6
O=C(c1cccc(F)c1)N1CCN(C(=O)c2cc(-c3ccc(Cl)cc3Cl)on2)CC1 | x | 18.4µM* | 2.1% | u | 18.4 | 19.6
COc1ccc(CNC(=O)CSc2ncn[nH]2)cc1OC | 23.8 | -0.9% | x | 15.2% | -3.7 | -4.5
COc1ccc(-c2nnc(SCC(=O)Nc3ccc(F)cc3)s2)cc1 | x | -18.4% | 14.1µM* | 5.0% | x | -8.7
Cc1cc(C)n2c(SC(C)C(=O)NC3(C#N)CCCCC3)nnc2n1 (configuration not stated) | -4.0 | 13.7% | -5.8% | 1.5% | -19.5 | -0.5
COc1cc(OC)c(C2CC(=O)N3CN(c4ccccc4)CSC3=C2C#N)cc1OC (configuration not stated) | 3.6 | -10.4% | -1.5% | u | -20.9 | -0.9
COc1cc(OC)c2c(=O)c(OC)c(-c3ccc(OC)c(OC)c3)oc2c1 | u | u | 4.7% | u | 3.5 | 17.7
CCN1CCN(c2ncc(C(=O)Nc3c(F)cc(F)cc3Br)c3ccccc23)CC1 | -11.9 | 15.8µM* | -9.0% | 14.1µM* | -62.2* | 2.4
CCc1ccccc1NC(=O)c1oc(=O)c2ccccc2c1-c1ccccc1 | x | u | -3.7% | u | x | 3.4
O=C(Nc1cccc(C(=O)N2CCN(c3ccccc3)CC2)c1)c1nsc2ccccc12 | x | u | -0.5% | u | x | 0.7
O=C(CSc1nc(-c2ccccc2)c(-c2ccccc2)[nH]1)NCCN1C(=O)CSC1=O | 4.0 | 14.6µM* | 31.6µM* | 13µM* | -5.8 | 1.2
Cc1ccc(C)c(-n2c(C)cc(/C=N/NC(=O)c3c(C)nc4cc(C)ccn34)c2C)c1 | 0.0 | 20.6µM* | -3.3% | u | u | 14.6
COc1ccc(-c2nc(CN3CCN(Cc4cccc(Cl)c4)CC3)c(C)o2)cc1 | 9.8 | u | -1.5% | u | -60.3* | -1.6
Cc1cccc2nc(Cn3c(=O)n(-c4ccc(Cl)cc4)c(=O)c4c5c(sc43)CCC5)cc(=O)n12 | x | 0.2% | 0.2% | -14.9% | x | -1.7
COc1cccc(CNC(=O)c2c(OC)cc(=O)n3c2CCN(C(=O)c2cc(F)cc(F)c2)CC3)c1 | x | -13.9% | x | -7.4% | x | x
CC(C)NC(=O)Nc1ccc2c(c1)C(=O)N([C@@H](C)CO)C[C@@H](C)[C@H](CN(C)Cc1ccccc1)OCCCC[C@H](C)O2 | -11.9 | u | -5.9% | -18.6% | -8.8 | -6.1
C/C(=N\O)c1ncc(C(F)(F)F)cc1Cl | -13.2 | -4.3% | x | 4.1% | -8.5 | -5.8
O=C(C[n+]1ccc(/C=N/O)cc1)NC1CCCCC1 | -19.3 | -23.2% | x | -7.5% | -13.8 | -11.7
Cc1cc(NC(=O)CCC(=O)N(Cc2ccccc2)C(C(=O)NC2CCCC2)c2ccco2)no1 (configuration not stated) | -10.9 | u | x | -17.2% | 0.4 | 2.7
